Records with an inconclusive call do not appear. Entries that show only a call come without a potency. Values without a mark were called inactive. Active and inactive are the calls of the source. Calls come from the whole dose curve.
Assay: qHTS assay for small molecule disruptors of the mitochondrial membrane potential - cell viability (AID 720634);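 note: human HepG2 liver cancer cells; nearly all actives have a fitted effect of over 20% in size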
Conditions: HepG2 viability, ATP luminescence (CellTiter-Glo), 1 h; series mostly up to 83.2 µM
From the text: U.S. Tox21 Program National Center for Advancing Translational Sciences [NCATS] NIH Chemical Genomics Center [NCGC] U.S. Environmental Protection Agency [EPA] National Institutes of Environmental Health Sciences [NIEHS] National Toxicology Program [NTP] U.S. Food and Drug Administration [FDA] Tox21 Assay Overview: Mitochondrial membrane potential (MMP), one of the parameters for mitochondrial function, is generated by mitochondrial electron transport chain that creates an electrochemical gradient by a series of redox reactions. This gradient drives the synthesis of ATP, a crucial molecule for various cellular processes. Measuring MMP in living cells is commonly used to assess the effect of chemicals on mitochondrial function; decreases in MMP can be detected using lipophilic cationic fluorescent dyes. […] The dye accumulates in the mitochondria of healthy cells as aggregates, with red fluorescence. The mitochondrial potential decreases and the dye could not accumulate in the mitochondria and remains in the cytoplasm in monomers, with green fluorescence. In addition to the mitochondrial potential assay, these cells were also used to test the cytotoxicity by determining the cell viability in the culture based on the quantitation of ATP present. The cytotoxicity was measured in the same assay well of MMP assay.
Tox21 Assay Protocol Summary: 2,000 HepG2 cells in 5 uL/well were dispensed into black, clear-bottom 1536-well plates using a Multidrop Combi (Thermo Scientific) dispenser. The assay plates were incubated for an overnight at 37 C to allow cells to attach to the wells, followed by the transfer of 23 nL compound or DMSO vehicle by a pin tool (Kalypsys). The plates were incubated for 1 hr at 37 C and 5% CO2, followed by the addition of 5 uL of 2X m-MPI dye into each well using Flying Reagent Dispenser (Aurora Discovery) and then CellTiter-Glo reagent was added at 4 uL/well and incubated 30 min at room temperature. Then luminescence intensity was quantified on a ViewLux CCD-based plate reader.

| SMILES | Potency | activity change, negative = cytotoxicity |
| --- | --- | --- |
| CCNC(=O)N1CCN(CCCC(c2ccc(F)cc2)c2ccc(F)cc2)CC1 | inactive | – |
| CCCCCCCCCCCCCCCCBr | inactive | – |
| CC#N | inactive | – |
| CCOC(=O)C(C)Oc1ccc(Oc2nc3ccc(Cl)cc3o2)cc1 (stereo not given) | inactive | – |
| CC1=C(C=O)C(C)(C)CCC1 | inactive | – |
| CNC(=O)N(c1ccccc1)c1ccccc1 | inactive | – |
| CCC(C(=O)OCCOCCN(CC)CC)c1ccccc1 (stereo not given) | inactive | – |
| O=C1NCCN1 | inactive | – |
| [O]=[Bi] | – | 7.5% [at 8.08 µM] |
| COCCOC | inactive | – |
| O=C(Nc1ccc([N+](=O)[O-])cc1)Nc1ccc([N+](=O)[O-])cc1 | inactive | – |
| CC1CC(O)CC(C)(C)C1 (stereo not given) | inactive | – |
| Nc1ccc(C(=O)OCCCOC(=O)c2ccc(N)cc2)cc1 | inactive | – |
| NC(=O)Nc1ccc(Cl)cc1 | inactive | – |
| Cc1cc(O)c(C(C)C)cc1Cl | inactive | – |
| CCCCCCCCCCCC[N+](C)(C)CCCS(=O)(=O)[O-] | inactive | – |
| Oc1ccc(Nc2ccccc2)cc1 | inactive | – |
| CC1(C)C2=CCCC(C)(C)[C@]23CC[C@H]1C3 | inactive | – |
| CCCCCC=CCC=CCCCCCCCC(=O)OCC | inactive | – |
| Cc1ccc(Nc2nccc(N(C)c3ccc4c(C)n(C)nc4c3)n2)cc1S(N)(=O)=O | inactive | – |

| SMILES | Potency | activity change, negative = cytotoxicity |
| --- | --- | --- |
| CNCCCC1c2ccccc2C=Cc2ccccc21 | inactive | – |
| CCn1nc(C)c2c1C(=O)NCC(c1ccc(O)cc1)=N2 | inactive | – |
| CCc1nn(CCCN2CCN(c3cccc(Cl)c3)CC2)c(=O)n1CCOc1ccccc1 | inactive | – |
| Cc1cnc(C)c(C)n1 | inactive | – |
| CCCCCCCCCCCCCCC[C@H](O)[C@@H](N)CO | inactive | – |
| COC(OC)(C(=O)c1ccccc1)c1ccccc1 | inactive | – |
| C=CC(=C)CCCC(C)(C)OC(C)=O | inactive | – |
| C=CCOC(=O)/C=C\C(=O)OCC=C | inactive | – |
| C=CC(C)=CCC=C(C)C | inactive | – |
| C[N+]1(C)CCC(=C(c2ccccc2)c2ccccc2)CC1 | inactive | – |
| N#C/C(=C1\SCC(c2ccccc2Cl)S1)n1ccnc1 (stereo not given) | inactive | – |
| CN1CCCN=C1/C=C/c1cccs1 | inactive | – |
| NCC1CCCC(CN)C1 (stereo not given) | inactive | – |
| N#C[C@@H]1C[C@@H]2C[C@@H]2N1C(=O)[C@@H](N)C12CC3CC(CC(O)(C3)C1)C2 | inactive | – |
| CCOC(=O)CC(=O)C(=O)OCC | inactive | – |
| CCCCCCCC/C=C\CCCCCCCC(=O)OC | inactive | – |
| O=c1[nH]c2ccc(S(=O)CCN3CCC(Cc4ccc(F)cc4)CC3)cc2o1 (stereo not given) | inactive | – |
| C[Si]1(C)O[Si](C)(C)O[Si](C)(C)O1 | inactive | – |
| CCc1cccc(N(C)C(N)=Nc2cccc3ccccc23)c1 | inactive | – |
| C/C=C/C=C/CCCCCCCO | inactive | – |

Reference: PubChem BioAssay (Tox21)
